Results: PubChem BioAssay AID1347426 (Functional Genomics Laboratory (NCATS/FGL), 2020)
Screen size: about 31,000 sequences; about 1,400 (4.5%) were called active. This is one part of a sample in which actives are shown more often than they occur. Unmarked numbers belong to inactive results.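 How the source made its calls: active means median seed-adjusted z-score above 1 or below -1; inactive means the rest.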

Test: Novel Modifiers of Survival Motor Neuron (SMN) Protein: Gene Identification via Genome-wide siRNA Screen
Settings: HEK293T SMN2-luciferase reporter, siRNA knockdown, 72 h; actives lie on both sides
Description: Spinal muscular atrophy (SMA) is the most common neuromuscular autosomal recessive disorder and one of the leading genetic causes of infant death. SMA results from mutations inducing loss of function or deletion in the survival of motor neuron-1 gene (SMN1), leading to deficiency of the survival motor neuron (SMN) protein. Although a second nearly identical gene, SMN2, is retained in humans, its expression primarily produces an aberrantly spliced isoform that is largely unstable and quickly degraded. We performed a genome-wide RNAi screen using a cell-based reporter assay to identify genes and pathways that modulate SMN protein stability. The screen identified over 200 genes that led to the greatest increase or decrease in luciferase expression.
Using HEK293T cells stably expressing a luciferase reporter that combines the promoter and splicing based cassettes in tandem with the major portion of the native SMN2 cDNA with luciferase, we performed a genome-wide RNAi screen to identify modulators of SMN protein levels. Luciferase is expressed when full-length SMN protein is generated with luminescence signal proportional to SMN protein levels. Our luciferase-based reporter assay was used to screen Ambion Silencer Select Human Druggable Genome siRNA library (10418 genes, 3 unique siRNAs per gene) using lipid-based reverse transfection.
Briefly, 1 pmol of each siRNA was spotted to a well of a 384-well plate (Corning, Corning, NY) and 20 microL of serum-free DMEM containing […] of Lipofectamine RNAiMax (Life Technologies, Carlsbad, CA) was then added to each well. Transfected cells were maintained at 37 degrees C in 5% CO2 for 72 hours, 20 microL of ONE-Glo Reagent (Promega) was added to wells for luciferase quantification. Raw luminescence reads were normalized to Ambion(R) Silencer(R) Negative Control #2 siRNA, then log10 transformed. A robust statistical measure of median absolute deviation (MAD) to standardize siRNA activities from each screen. Common Seed Analysis was used to help prioritize clean hits as opposed to those appearing to arise from seed based off-target effects. Candidate modulators were defined as the genes having a MAD score greater than 1.0 or less than -1.0.
In the case of CAAUGGAUCGGCUUCCUUATT against ADRA2B, the median seed-adjusted z-score is reported as 0.00853. For GCUCUAACCUCACUAAUCATT against ZNF256, the median seed-adjusted z-score was 0.00739. CGGCUGGGUCUGUACCAAATT against TLX2 showed a median seed-adjusted z-score of -0.182. AAACAAAACUUGCACUUUATT against RASD1 showed a median seed-adjusted z-score of 0.674. In the case of GCGUUGACAGUGAUGCGUATT against SLC4A3, the median seed-adjusted z-score is reported as -0.7. With GAUCAUUGCUGGGAAUCUATT against GPR52 the median seed-adjusted z-score was -1.17 (active). In the case of UAAUUGACCUGACCAGUUUTT against SLC30A8, the median seed-adjusted z-score is reported as -0.767. For GCUAUUGAGUUUGCCCAAATT against ADHFE1, the median seed-adjusted z-score was 0.418. With GAUCUGUGGUUGCAAACGATT against TRMT1 the median seed-adjusted z-score was -0.224. Sequence CUAUAGUGGUUCAUCACAATT against GCNT1 has a median seed-adjusted z-score of 0.463. Sequence AGCCUGCGGUUUUCUGUAUTT against SYT12 has a median seed-adjusted z-score of -0.329. CCACCAGCGUGAUCAUUGUTT against GALNT6 showed a median seed-adjusted z-score of -0.287. Work on CAACUUCUAUAGUCGAAUATT against TXNDC3 yielded a median seed-adjusted z-score of -0.649. GGAUGAGGUCUUCACCAAATT against NENF gave a median seed-adjusted z-score of -0.778. With GAGACAACAUGAAUGACAATT against CHGB the median seed-adjusted z-score was -1.29 (active). In the case of GGGUCAUACGAAUACCGAUTT against VIPR2, the median seed-adjusted z-score is reported as 0.706. Sequence GAAAUUUCUUAGGAACUCATT against ADH1B has a median seed-adjusted z-score of 0.325. Sequence GGCUUUGCUUAAGUUCAAATT against LPCAT4 has a median seed-adjusted z-score of 0.338. CAUCACCGCUGGGUCCAAATT against FABP1 gave a median seed-adjusted z-score of -0.302. GAAGAGCUCUUAGAGUGUATT against BCAT1 gave a median seed-adjusted z-score of -0.604. With GUCUCGUAGUGUUAUGUCUTT against GBA2 the median seed-adjusted z-score was 0.143. Sequence AGAAUACGAUGACCACCAATT against RING1 has a median seed-adjusted z-score of 0.685. With GUCUUCAUGUAUGUCUUUUTT against GJB1 the median seed-adjusted z-score was 0.152. For GACUGCUGCUUAUCAACAATT against SPR, the median seed-adjusted z-score was 0.0329. Sequence GGGAAUUACCAGUUACGGATT against TMPRSS12 has a median seed-adjusted z-score of 0.0961. With AACCUAUGCGUAUCCAGUATT against SNRPA the median seed-adjusted z-score was -2.09 (active). AGCCGACAGUGGUGCACUATT against PLA2G15 gave a median seed-adjusted z-score of 0. In the case of CAAGCAUAUUAAUGAGGUUTT against DYRK1A, the median seed-adjusted z-score is reported as -1.3 (active). UCCUCAAGAGUUCACCUAUTT against FCRL2 showed a median seed-adjusted z-score of -0.294. In the case of AGCUCCAUCUCGACCACAATT against FMOD, the median seed-adjusted z-score is reported as -1.32 (active). In the case of GAGAAGAACUCGUACCUCUTT against ZNF783, the median seed-adjusted z-score is reported as 0.284. For GCAUCGACAUGUCCUGGGATT against PUF60, the median seed-adjusted z-score was 2.26 (active). Work on GCCUGCAAGUGUCCCAAAATT against NTN1 yielded a median seed-adjusted z-score of -0.0419. In the case of GUCCGAGUGUGGUUCUGUATT against POU5F1, the median seed-adjusted z-score is reported as 0.0495. GACUCGUGGUUUGAAGUGATT against ZNRF1 gave a median seed-adjusted z-score of -0.808. In the case of GUCUUUAGCUGACCUGAAUTT against DMD, the median seed-adjusted z-score is reported as -0.626. In the case of AGCCCUUGACCUUAUCUAATT against CSTB, the median seed-adjusted z-score is reported as 1.08 (active). GGACGGAAAACAGUCUUAATT against OAS2 showed a median seed-adjusted z-score of 0.0758. For GCAACGUGUUGAUGAUGCATT against ADAD1, the median seed-adjusted z-score was -0.0795. Sequence UCAUGUGCCUGGAAAUUAATT against AIRE has a median seed-adjusted z-score of 0.308. Sequence GUCUGCUUUGUAUAGAUAATT against KLRC3 has a median seed-adjusted z-score of 0.833. In the case of CACUUGAUCUCUUAACCAUTT against 10-Sep, the median seed-adjusted z-score is reported as 0.571. GAAUUAUGGAUGACGAUAATT against CAPSL showed a median seed-adjusted z-score of -0.168. In the case of GGAAGAAAAUAGUGCUGCATT against BARX1, the median seed-adjusted z-score is reported as 1.63 (active). Sequence GUAAGCAUUUUAAUUCCAATT against CLCA3 has a median seed-adjusted z-score of 0.424. With GCCCGUCUAUGACAAGAAATT against RELB the median seed-adjusted z-score was 1.16 (active). With GCACUUGUAAGAACUGGUATT against POSTN the median seed-adjusted z-score was -0.45. For CCAUAACCUUAUUGACGCATT against LRFN4, the median seed-adjusted z-score was -0.076. With GAAAGAGCCUGUUACCUAUTT against ACTR1A the median seed-adjusted z-score was 1.28 (active). Work on GCCUUUUGCUCAUCUCACUTT against TNFSF11 yielded a median seed-adjusted z-score of 0.0212. With GGAUAAGGACGACCAGAUUTT against HPCAL4 the median seed-adjusted z-score was 0.282. For GCGAUGCCUAUAAAACCUATT against TRYX3, the median seed-adjusted z-score was 2.3 (active). For CAGACAAGCUGAUCCGCAUTT against TGM5, the median seed-adjusted z-score was 0.0181. AGACCACCUUCAUCCGACATT against EHD1 showed a median seed-adjusted z-score of -0.616. In the case of AAAGCAAGCUGUUACAAAATT against ACAT2, the median seed-adjusted z-score is reported as 1.25 (active). In the case of UGGAGUAAAUAGUUCUAAUTT against UBE2V1, the median seed-adjusted z-score is reported as 0.745. GGAAGACCUUACACGGUUATT against EIF3E gave a median seed-adjusted z-score of 0.549. Work on GCACUAAUCUGCAAACUGUTT against SPTB yielded a median seed-adjusted z-score of 0.153. Sequence GAUCGCUACUUACAGGAUATT against CYP51A1 has a median seed-adjusted z-score of -0.242. For GUGUUUUUGUAGUUACCUATT against TSEN34, the median seed-adjusted z-score was 0.918. With GGCUUAAACUUAGAGUCAATT against MYLIP the median seed-adjusted z-score was 0.652. For GGACUUUGAGGAAACGGAATT against BRD8, the median seed-adjusted z-score was -0.133. With GAACAUAUGUGAUGACCGUTT against CDH2 the median seed-adjusted z-score was -0.235. GCUUAUAUGGUGUACAUUUTT against ELOVL6 showed a median seed-adjusted z-score of 0.742. In the case of UCACAGUCACAUACAGAGATT against SNRPD3, the median seed-adjusted z-score is reported as -2.69 (active). GAAUGGUCGUGGAUUCACATT against MAPKAPK5 showed a median seed-adjusted z-score of 0.489. With GAUGCUGGUUGGUUCGAUATT against MFSD4 the median seed-adjusted z-score was -1.89 (active). In the case of GGAAAUCUCGUGAUUUUCATT against TEAD1, the median seed-adjusted z-score is reported as 1.31 (active). CGAACCUAAUGCUCAACAATT against PREX2 showed a median seed-adjusted z-score of -0.0625.
